{"source": "paper PMC12431657", "about": "“Discovery and mechanistic insights of dibenzoylmethane as a broad spectrum inhibitor of coronavirus” (PLOS Pathogens, 2025)", "tested_on": "HCoV-229E", "parameters": "species or system Huh-7; HTS, protection from HCoV-229E induced cell death, luminescent cell viability (CellCounting-Lite 2.0), inhibition rate", "note": "Where two headings read alike, the source gives them in different places. Screen size: about 3,300 compounds; about 95 (3%) showed an effect of 50% or more. This excerpt belongs to a sample that is enriched for strong results.", "data": [{"smiles": "C[C@]12CC[C@@H](O)C[C@H]1CC[C@@H]1[C@@H]2CC[C@]2(C)C(=O)CC[C@@H]12", "note": "[Etiocholanolone]", "values": [{"measurement": "229E Inhibition rate", "setting": "24 h, 10 µM; inhibitor", "value": 13.1, "unit": "%"}]}, {"smiles": "C[C@]12CC[C@H](O)C[C@@H]1CC[C@@H]1[C@@H]2CC[C@]2(C)C(=O)CC[C@@H]12", "note": "[Epiandrosterone]", "values": [{"measurement": "229E Inhibition rate", "setting": "24 h, 10 µM; inhibitor", "value": 29.3, "unit": "%"}]}, {"smiles": "C[C@]12CC[C@@H](O)C[C@@H]1CC[C@@H]1[C@@H]2CC[C@]2(C)C(=O)CC[C@@H]12", "note": "[Androsterone]", "values": [{"measurement": "229E Inhibition rate", "setting": "24 h, 10 µM; inhibitor", "value": 52.3, "unit": "%"}]}, {"smiles": "COc1cc2cc(c1Cl)N(C)C(=O)C[C@H](OC(=O)C(C)C)[C@]1(C)O[C@@H]1[C@H](C)[C@@H]1C[C@@](O)(NC(=O)O1)[C@H](OC)/C=C/C=C(\\C)C2", "note": "[Ansamitocin P-3]", "values": [{"measurement": "229E Inhibition rate", "setting": "24 h, 10 µM; inhibitor", "value": 22.8, "unit": "%"}]}, {"smiles": "CN(C)NC(=O)CCC(=O)O", "note": "[Daminozide]", "values": [{"measurement": "229E Inhibition rate", "setting": "24 h, 10 µM; inhibitor", "value": 12.3, "unit": "%"}]}, {"smiles": "NC(=O)Cc1ccccc1", "note": "[2-Phenylacetamide]", "values": [{"measurement": "229E Inhibition rate", "setting": "24 h, 10 µM; inhibitor", "value": 20.1, "unit": "%"}]}, {"smiles": "NC(=O)NCCCC[C@H](N)C(=O)O", "note": "[L-Homocitrulline]", "values": [{"measurement": "229E Inhibition rate", "setting": "24 h, 10 µM; inhibitor", "value": 20.7}]}, {"smiles": "CC(C)(C)[C@]1(O)C[C@@H]2OC(=O)C[C@@]23C(=O)O[C@@H]2OC(=O)[C@H](O)[C@]213", "note": "[Bilobalide]", "values": [{"measurement": "229E Inhibition rate", "setting": "24 h, 10 µM; inhibitor", "value": 54.8, "unit": "%"}]}, {"smiles": "C/C=C/C#CC#C/C=C/c1ccco1", "note": "[Atractylodin]", "values": [{"measurement": "229E Inhibition rate", "setting": "24 h, 10 µM; inhibitor", "value": 10.3, "unit": "%"}]}, {"smiles": "C[C@@H]1CC[C@@]2(OC1)O[C@H]1[C@@H](O)[C@H]3[C@@H]4CC[C@H]5C[C@@H](O[C@@H]6O[C@H](CO)[C@H](O[C@@H]7O[C@H](CO)[C@@H](O)[C@H](O[C@@H]8OC[C@@H](O)[C@H](O)[C@H]8O)[C@H]7O[C@@H]7O[C@H](CO)[C@H](O)[C@H](O[C@@H]8O[C@H](CO)[C@@H](O)[C@H](O)[C@H]8O)[C@H]7O)[C@H](O)[C@H]6O)[C@H](O)C[C@]5(C)[C@H]4CC[C@]3(C)[C@H]1[C@@H]2C", "note": "[Digitonin]", "values": [{"measurement": "229E Inhibition rate", "setting": "24 h post infection, 1 h compound pre-incubation; 10 µM; inhibitor", "value": 13.7, "unit": "%"}]}, {"smiles": "CCN1C[C@]2(C)CC[C@H](OC)[C@@]34C1[C@]1(OCO[C@@]15C[C@H](OC)[C@H]1C[C@]3(O)[C@@H]5[C@H]1OC)[C@@H](OC(C)=O)[C@H]24", "note": "[Deltaline]", "values": [{"measurement": "229E Inhibition rate", "setting": "24 h, 10 µM; inhibitor", "value": 2.6, "unit": "%"}]}, {"smiles": "CN1Cc2c(ccc3c2OCO3)[C@@H]2[C@H]1c1cc3c(cc1C[C@@H]2O)OCO3", "note": "[Chelidonine]", "values": [{"measurement": "229E Inhibition rate", "setting": "24 h, 10 µM; inhibitor", "value": 12.4, "unit": "%"}]}, {"smiles": "C[C@H]1O[C@@H](O[C@H]2CC[C@@]3(C)[C@H](CC[C@@H]4[C@@H]3C[C@@H](O)[C@]3(C)[C@@H](C5=CC(=O)OC5)CC[C@]43O)C2)C[C@H](O)[C@@H]1O[C@H]1C[C@H](O)[C@H](O[C@H]2C[C@H](O)[C@H](O[C@@H]3O[C@H](CO)[C@@H](O)[C@H](O)[C@H]3O)[C@@H](C)O2)[C@@H](C)O1", "note": "[Deslanoside]", "values": [{"measurement": "229E Inhibition rate", "setting": "24 h, 10 µM; inhibitor", "value": 55.1}]}, {"smiles": "CO[C@@H]1C[C@H](O[C@H]2CC[C@@]3(C)[C@H](CC[C@@]45O[C@@]46CC[C@H](C4=CC(=O)OC4)[C@@]6(C)CC[C@H]35)C2)O[C@H](C)[C@@H]1O", "note": "[Adynerin]", "values": [{"measurement": "229E Inhibition rate", "setting": "24 h, 10 µM; inhibitor", "value": 9.5, "unit": "%"}]}, {"smiles": "CO[C@H]1C[C@H](O[C@H]2CC[C@]3(C)[C@H]4CC[C@]5(C)[C@@H](C6=CC(=O)OC6)CC[C@]5(O)[C@@H]4CC[C@]3(O)C2)O[C@H](C)[C@H]1O[C@@H]1O[C@H](CO)[C@@H](O)[C@H](O)[C@H]1O", "note": "[Periplocin]", "values": [{"measurement": "229E Inhibition rate", "setting": "24 h, 10 µM; inhibitor", "value": 25}]}, {"smiles": "CC(C)=CCCC1=CC(=O)c2c(O)ccc(O)c2C1=O", "note": "[Deoxyshikonin]", "values": [{"measurement": "229E Inhibition rate", "setting": "24 h, 10 µM; inhibitor", "value": 9.8, "unit": "%"}]}, {"smiles": "CC1(C)[C@H]2O[C@H]2[C@H]2[C@](C)(O)[C@@H]3CC[C@@H]4[C@@H](O)[C@@]3(C[C@@H](O)[C@@]21O)C[C@@]4(C)O", "note": "[Rhodojaponin III]", "values": [{"measurement": "229E Inhibition rate", "setting": "24 h, 10 µM; inhibitor", "value": 46.8, "unit": "%"}]}, {"smiles": "CC(C)[C@@H]1NC(=O)[C@H](C)OC(=O)[C@@H](C(C)C)NC(=O)[C@@H](C(C)C)OC(=O)[C@H](C(C)C)NC(=O)[C@H](C)OC(=O)[C@@H](C(C)C)NC(=O)[C@@H](C(C)C)OC(=O)[C@H](C(C)C)NC(=O)[C@H](C)OC(=O)[C@@H](C(C)C)NC(=O)[C@@H](C(C)C)OC1=O", "note": "[Valinomycin]", "values": [{"measurement": "229E Inhibition rate", "setting": "24 h, 10 µM; inhibitor", "value": 90.8, "unit": "%"}]}, {"smiles": "COC1=CC(=O)O[C@@H](/C=C/c2ccccc2)C1", "note": "[(+)-Kavain]", "values": [{"measurement": "229E Inhibition rate", "setting": "24 h, 10 µM, inhibitor", "value": 9.8, "unit": "%"}]}, {"smiles": "COC(=O)[C@]12OC[C@]34[C@H]([C@@H](O)[C@@H]1O)[C@@]1(C)CC(=O)C(O)=C(C)[C@@H]1C[C@H]3OC(=O)[C@H](OC(=O)/C=C(\\C)C(C)(C)OC(C)=O)[C@@H]24", "note": "[Bruceantinol]", "values": [{"measurement": "229E Inhibition rate", "setting": "24 h, 10 µM; inhibitor", "value": 0, "unit": "%"}]}]}
